PubChem BioAssay (Tox21)
Results filed as inconclusive are left out. Activity calls are given as the source filed them. Unless noted, the call rests on the fitted dose curve; in most records, active means well fitted curve in the direction sought with a large enough effect in the repeat runs; inconclusive means weak or mixed curves; inactive means no such curve, though single readings can be large; an effect the other way counts as inactive or inconclusive.

Assays:
[1] = qHTS assay to identify small molecule agonists of the hypoxia (HIF-1) signaling pathway - cell viability counter screen (AID 1224844; calls by dose curve; further: nearly all actives have a fitted effect of over 50% in size; further: potency means the concentration at half of the fitted maximal effect)
In short: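 CellTiter-Glo luminescence read-out, 30 min RT, taken in the same wells as the beta-lactamase HRE reporter assay; HRE-bla ME-180 cells, 0.5% dialyzed FBS, 17 hr compound treatment at 37C, 5% CO2.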

[2] = qHTS assay to identify small molecule antagonists of the estrogen related receptor (ERR) signaling pathway from Tox21 library (AID 1224848); further: potency means the concentration at half of the fitted maximal effect; nearly all actives have a fitted effect of over 50% in size
In short: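 Quantitative high-throughput format: ERR reporter cells (2,000/well) pre-incubated 6 h, treated 18 h at 37 C with compounds in DMSO alongside positive and negative controls, then read by ONE-Glo luminescence.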

[3] = qHTS assay to identify small molecule agonists of the estrogen related receptor (ERR) signaling pathway from Tox21 library (AID 1224849; calls by dose curve; further: on the % scale 0 is the no-effect control and ±100 the full control effect; nearly all actives have a fitted effect of over 15% in size); details: ERR reporter cell line, ONE-Glo luciferase, 18 h; at 92.4 µM (top of the series) unless noted
In short: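 Luminescence readout (ONE-Glo, 30 min RT) after 18 h compound exposure at 37 C of NTP-supplied ERR reporter cells; cells were plated 6 h before compound addition by pin tool.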

[4] = qHTS RealTime-Glo MT Cell Viability Assay in HepG2 cells - 24 hour (AID 1224867); further: nearly all actives have a fitted effect of over 50% in size; further: potency means the concentration at half of the fitted maximal effect
In short: (§1)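 HepG2 cells were seeded at 600 cells/well together with NanoLuc luciferase and a cell-permeant prosubstrate, preincubated 5 h at 37 C/5% CO2, then pin-dosed with compounds in DMSO. Nonlytic luminescence from viable cells was read at each time point.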

[5] = qHTS RealTime-Glo MT Cell Viability Assay in HEK293 cells - 32 hour (AID 1224868); further: nearly all actives have a fitted effect of over 50% in size; further: potency means the concentration at half of the fitted maximal effect
In short: (§2)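 HEK293 cells were seeded at 600 cells/well together with NanoLuc luciferase and cell-permeant prosubstrate, preincubated 5 h at 37 C/5% CO2, then given compound in DMSO by pintool. Luminescence from viable-cell prosubstrate reduction was read repeatedly over 40 h.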

[6] = A CellTox Green Cytotoxicity Assay to monitor cytotoxicity in HEK293 cells - 0 hour (AID 1224869)
In short: (§3)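 Read-out: fluorescence of a cell-impermeant cyanine dye staining DNA of dead cells, proportional to cytotoxicity. HEK293, 600 cells/well with reagent, compound (23 nL DMSO) added after 5 h; reads at 0, 8, 16, 24, 32, 40 h.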

[7] = qHTS RealTime-Glo MT Cell Viability Assay in HepG2 cells - 40 hour (AID 1224870); further: nearly all actives have a fitted effect of over 50% in size; further: potency means the concentration at half of the fitted maximal effect
In short: (§4)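 HepG2 cells (600/well) mixed with RealTime-Glo MT reagent, settled 5 h at 37 C/5% CO2 before compound addition. Nonlytic NanoLuc luminescence from viable-cell prosubstrate reduction read repeatedly during 40 h treatment at 37 C.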

[8] = A CellTox Green Cytotoxicity Assay to monitor cytotoxicity in HEK293 cells - 40 hour (AID 1224871); further: nearly all actives have a fitted effect of over 45% in size; further: potency means the concentration at half of the fitted maximal effect
In short: as §3

[9] = qHTS RealTime-Glo MT Cell Viability Assay in HEK293 cells - 16 hour (AID 1224872); further: nearly all actives have a fitted effect of over 50% in size; further: potency means the concentration at half of the fitted maximal effect
In short: as §2

[10] = qHTS RealTime-Glo MT Cell Viability Assay in HepG2 cells - 8 hour (AID 1224873); further: nearly all actives have a fitted effect of over 55% in size; further: potency means the concentration at half of the fitted maximal effect
In short: as §4

[11] = qHTS RealTime-Glo MT Cell Viability Assay in HEK293 cells - 40 hour (AID 1224874); details: RealTime-Glo luminescence; max response: hits give low values; further: nearly all actives have a fitted effect of over 50% in size; further: potency means the concentration at half of the fitted maximal effect; on max response: on the % scale 0 is the no-effect control and ±100 the full control effect
In short: (§5)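 Luminescence readout at each listed time point; HEK293, 600 cells/well, RealTime-Glo MT reagent added with cells; compounds pinned (23 nL in DMSO) after 5 h at 37 C; continuous culture at 37 C.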

[12] = A CellTox Green Cytotoxicity Assay to monitor cytotoxicity in HEK293 cells - 24 hour (AID 1224875); further: nearly all actives have a fitted effect of over 45% in size; further: potency means the concentration at half of the fitted maximal effect; on activity change: on the % scale 0 is the no-effect control and ±100 the full control effect
In short: as §3

[13] = A CellTox Green Cytotoxicity Assay to monitor cytotoxicity in HepG2 cells - 16 hour (AID 1224876); further: on the % scale 0 is the no-effect control and ±100 the full control effect; nearly all actives have a fitted effect of over 45% in size
In short: (§6)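 HepG2, 600 cells/well premixed w/ CellTox Green; 5 h settle, 37 C/5% CO2; pintool cpd add (DMSO); 37 C, 40 h; fluorescence read at 0, 8, 16, 24, 32, 40 h.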

[14] = qHTS RealTime-Glo MT Cell Viability Assay in HepG2 cells - 32 hour (AID 1224877); further: nearly all actives have a fitted effect of over 55% in size; further: potency means the concentration at half of the fitted maximal effect
In short: as §1

[15] = A CellTox Green Cytotoxicity Assay to monitor cytotoxicity in HepG2 cells - 24 hour (AID 1224878); further: nearly all actives have a fitted effect of over 45% in size; further: potency means the concentration at half of the fitted maximal effect; on Cytotoxicity: on the % scale 0 is the no-effect control and ±100 the full control effect
In short: as §6

[16] = A CellTox Green Cytotoxicity Assay to monitor cytotoxicity in HepG2 cells - 40 hour (AID 1224879); further: nearly all actives have a fitted effect of over 40% in size; further: potency means the concentration at half of the fitted maximal effect
In short: as §6

[17] = qHTS RealTime-Glo MT Cell Viability Assay in HEK293 cells - 0 hour (AID 1224880)
In short: as §5

[18] = qHTS assay to identify small molecule agonists of H2AX (AID 1224845; active means well fitted activation curve with a large enough effect in the signal ratio in the repeat runs, not every such curve was filed as active; the % refers to the signal ratio; further: potency means the concentration at half of the fitted maximal effect)
In short: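 Wild-type CHO-K1 cells, plated overnight, exposed 3hr at 37C to 15 concentrations (0.76% DMSO final). Lysed, then HTRF anti-pH2AX (S139) cryptate and anti-H2AX-d2 antibodies, 24 hr room temperature; 665/620 nm emission read.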

[19] = qHTS assay to identify small molecule agonists of the hypoxia (HIF-1) signaling pathway (AID 1224846; active means well fitted activation curve with a large enough effect in the signal ratio in the repeat runs, not every such curve was filed as active; the % refers to the signal ratio; further: on the % scale 0 is the no-effect control and ±100 the full control effect)
In short: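 Beta-lactamase FRET read-out (CCF4-AM substrate) from ME-180 cells carrying an HRE-driven bla reporter, after 17 hrs compound exposure at 37C/5% CO2. Cells were seeded at 2,000 per well in 0.5% dialyzed FBS medium and preincubated 5 hrs.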

[20] = qHTS assay to identify small molecule agonists of H2AX - cell viability counter screen (AID 1224847; calls by dose curve; further: top concentration of the series differs between compounds; on the % scale 0 is the no-effect control and ±100 the full control effect; nearly all actives have a fitted effect of over 30% in size)
In short: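 Counter-screen for viability: CellTiter-Glo ATP luminescence read after 3 h compound treatment (15-point titration, 0.76% DMSO final) of CHO-K1 cells at 37C, with 30 min room-temperature reagent incubation.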

O=c1c(-c2ccccc2)c1-c1ccccc1
inactive: activity change, positive = activation [3] -61.4% [at 42.5 µM] | Potency [6] | Potency [13] | Potency [17]
active: Potency [1] 13.4 µM | Potency [2] 8.41 µM | Potency [4] 16.9 µM | Potency [5] 13.4 µM | Potency [7] 15.1 µM | Potency [8] 5.35 µM | Potency [9] 15.1 µM | Potency [10] 23.9 µM | Potency [11] 10.7 µM | Potency [12] 5.35 µM | Potency [14] 15.1 µM | Potency [15] 10.7 µM | Potency [16] 10.7 µM

Cc1ccc(O)c2ncccc12
active: Potency [2] 18.8 µM | Potency [16] 7.56 µM
inactive: Potency [1] | activity change, positive = activation [3] -58.3% [at 42.5 µM] | Potency [4] | Potency [5] | Potency [6] | Potency [7] | Potency [9] | Potency [10] | max response [11] -18.6% | Potency [12] | Potency [13] | Potency [14] | Potency [17]

ON=C1CCCC1
active: Potency [18] 104 µM | Potency [2] 39.9 µM | Potency [9] 22.6 µM | Potency [11] 22.6 µM
inactive: Potency [19] | activity change, positive = activation [3] -71.1% | Potency [4] | Potency [6] | Potency [7] | Potency [8] | Potency [10] | Potency [12] | Potency [13] | Potency [14] | Potency [15] | Potency [16] | Potency [17]

COc1cccc2c1C(=O)c1c(O)c3c(c(O)c1C2=O)C[C@@](O)(C(=O)CO)C[C@@H]3O[C@H]1C[C@H](N)[C@H](O[C@@H]2CCCCO2)[C@H](C)O1
inactive: Potency [6] | Potency [8] | Potency [12] | Potency [17]
active: Potency [1] 12 µM | Potency [2] 4.22 µM | Potency [4] 2.13 µM | Potency [5] 0.239 µM | Potency [7] 1.9 µM | Potency [11] 0.19 µM | Potency [15] 9.52 µM | Potency [16] 1.51 µM

CCC1=C[C@@H]2CN(C1)Cc1c([nH]c3ccccc13)[C@@](C(=O)OC)(c1cc3c(cc1OC)N(C)[C@H]1[C@@](O)(C(=O)OC)[C@H](OC(C)=O)[C@]4(CC)C=CCN5CC[C@]31[C@@H]54)C2
active: Potency [2] 18.8 µM | Potency [5] 0.0151 µM | Potency [9] 23.9 µM | Potency [11] 0.0067 µM
inactive: Potency [18] | Potency [19] | Potency [20] | Potency [6] | Potency [12] | Potency [16] | Potency [17]

CC(C)C(C)(C)C(C)(C)C(C)(C)S
inactive: Potency [18] | Potency [19] | Potency [20] | Potency [4] | Potency [5] | Potency [8] | Potency [10] | max response [11] 0.74% | Potency [12] | Potency [13] | Potency [14] | Potency [16] | Potency [17]

Oc1cccc(-c2c3nc(c(-c4cccc(O)c4)c4ccc([nH]4)c(-c4cccc(O)c4)c4nc(c(-c5cccc(O)c5)c5ccc2[nH]5)CC4)C=C3)c1
inactive: Potency [1] | Potency [6] | Potency [7] | Potency [8] | Potency [12] | Potency [13] | Potency [14] | Potency [15] | Potency [16] | Potency [17]
active: Potency [9] 23.9 µM
